This passage reports growth results from PubChem BioAssay (NCI).

About 83,000 compounds went through this panel and 20% of them were active in at least one assay; those are over-represented in the sample as a whole.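 Results are percent growth after 48 hours of single-concentration exposure. 100 means growth as in untreated cells, lower positive values show inhibition; negative values down to -100 show cell death.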 A number with no mark means an inactive call. Active and inactive are the calls of the source. The calls were made as follows: active = growth percent below 10; inactive = the rest.

Some test systems named below: NCI-H23 lung; NCI-H226 lung; NCI-H322M lung; HOP-62 NSCLC; NCI-H460 lung; HOP-92 NSCLC; NCI-H522 lung; A549/ATCC NSCLC; 786-0 renal; COLO 205 colon; DU-145 prostate; K-562 leukemia; MALME-3M melanoma; MDA-MB-231 breast; RXF 393 renal; SF-268 CNS; SF-295 CNS; SF-539 CNS; UACC-257 melanoma; M14 melanoma.
Common to all, as to experiment: NCI-60 one-dose screen, 48 h (100 = growth as untreated, 0 = no growth, -100 = all killed)
Holding throughout (conditions): 10 µM unless noted

For the molecule `Cc1cccc(NC(=O)N/C(N)=N/c2nc3ccccc3s2)c1`, the growth in the assay on NCI-H23 lung was 40.9%; in the assay on NCI-H226 lung, 53.7%; in the assay with NCI-H322M lung, 47.7%; in the assay on HOP-62 NSCLC, 30.3%; in the assay on NCI-H460 lung, 17.6%; in the assay on HOP-92 NSCLC, 62.7%. Besides, the growth with NCI-H522 lung is 16%; with A549/ATCC NSCLC, 45.9%; in the assay with 786-0 renal it was 38.6%; in the assay with COLO 205 colon, 16.9%; with DU-145 prostate, 34.6%; in the assay with K-562 leukemia, 18.1%. For the same molecule, the growth in the assay with MALME-3M melanoma is 50.7%; with MDA-MB-231 breast, 58.8%; in the assay on RXF 393 renal, 26.3%; with SF-268 CNS, 54.2%; with SF-295 CNS, 49.1%; in the assay on SF-539 CNS, -3.23% (active). Further, the growth in the assay with UACC-257 melanoma was 55%; in the assay on M14 melanoma, 16.5%.
On to `O=C(Oc1ccc2c(c1)sc1nc(-c3ccccc3)[nH]c(=O)c12)C(F)(F)F`, for which the growth with NCI-H23 lung was 52.8%; in the assay on NCI-H226 lung, 58.3%; with NCI-H322M lung, 56.3%; in the assay with HOP-62 NSCLC, 39.3%; with NCI-H460 lung, 13%; in the assay with HOP-92 NSCLC it was 54.1%. For the same molecule, the growth with NCI-H522 lung was 25.1%; in the assay on A549/ATCC NSCLC it was 28.3%; with 786-0 renal it was 51%; with COLO 205 colon, 88.3%; in the assay with DU-145 prostate, 44.2%; in the assay on K-562 leukemia, 15.3%. The growth with MALME-3M melanoma is 33.3%; with MDA-MB-231 breast it was 61.4%; in the assay with RXF 393 renal, 43.8%; in the assay with SF-268 CNS, 44%; with SF-295 CNS, 51.9%; with SF-539 CNS, 27.9%. The growth in the assay on UACC-257 melanoma was 49.1%; with M14 melanoma, 4.5% (active).
Consider `Nc1ccc(-c2ccncc2)cc1NC(=O)N1CCCC1`, for which the growth in the assay with NCI-H23 lung is 102%; in the assay with NCI-H226 lung, 98.1%; in the assay with NCI-H322M lung it was 92%; in the assay with HOP-62 NSCLC it was 86.5%; with NCI-H460 lung, 100%; in the assay with HOP-92 NSCLC, 104%. For the same molecule, the growth in the assay with NCI-H522 lung is 57.4%; in the assay with A549/ATCC NSCLC it was 87.7%; with 786-0 renal, 96.8%; with COLO 205 colon it was 105%; in the assay on DU-145 prostate it was 105%; in the assay on K-562 leukemia, 102%. Also, the growth in the assay on MALME-3M melanoma was 69.9%; in the assay on MDA-MB-231 breast, 120%; with RXF 393 renal, 100%; with SF-268 CNS it was 93.3%; in the assay with SF-295 CNS, 103%; in the assay with SF-539 CNS, 90.1%. Further, the figures for the growth in the assay with UACC-257 melanoma and with M14 melanoma were 59.7% and 94.2%, respectively.
On to `Cc1sc2nc(NCCN)[nH]c(=O)c2c1C`, for which the growth was 91% in the assay with NCI-H23 lung; 84.8% with NCI-H226 lung; 83.7% in the assay with NCI-H322M lung; 99.8% with HOP-62 NSCLC; 101% with NCI-H460 lung; 87.7% with HOP-92 NSCLC. The growth with NCI-H522 lung was 102%; with A549/ATCC NSCLC, 101%; in the assay with 786-0 renal, 84.2%; with COLO 205 colon, 77%; with DU-145 prostate, 96.7%; in the assay with K-562 leukemia, 103%. Moreover, the growth is 82.1% in the assay with MALME-3M melanoma; 81.1% in the assay with MDA-MB-231 breast; 100% in the assay on RXF 393 renal; 91.4% with SF-268 CNS; 98% with SF-295 CNS; 88.1% with SF-539 CNS. For the same molecule, the growth in the assay on UACC-257 melanoma was 107%; with M14 melanoma, 85.1%.
With `CN(C)/C(N)=N/N=C(\c1ccccc1)c1ccccn1`, the growth in the assay on NCI-H23 lung is 95.7%; with NCI-H226 lung it was 97.3%; in the assay with NCI-H322M lung, 83.1%; in the assay with HOP-62 NSCLC it was 110%; with NCI-H460 lung, 101%; with HOP-92 NSCLC, 87.2%. Besides, the growth in the assay on NCI-H522 lung was 95.5%; with A549/ATCC NSCLC it was 107%; in the assay with 786-0 renal it was 99.9%; with COLO 205 colon, 106%; in the assay on DU-145 prostate, 97.7%; in the assay on K-562 leukemia it was 96.7%. Further, the growth in the assay with MALME-3M melanoma is 93.3%; with MDA-MB-231 breast, 88.1%; with RXF 393 renal it was 98.5%; with SF-268 CNS, 92.6%; in the assay on SF-295 CNS, 106%; with SF-539 CNS, 103%. The growth in the assay on UACC-257 melanoma was 112%; with M14 melanoma, 93%.
As for `Cc1ccc(C)c2c1sc1nc(N3CCOCC3)c(C#N)c(=O)n12`, the growth is 76.1% in the assay on NCI-H23 lung; 89.6% in the assay with NCI-H226 lung; 107% in the assay with NCI-H322M lung; 94.2% in the assay on HOP-62 NSCLC; 94.9% in the assay with NCI-H460 lung; 71.7% in the assay with HOP-92 NSCLC. Moreover, the growth is 94.8% in the assay with NCI-H522 lung; 98.4% with A549/ATCC NSCLC; 104% in the assay on 786-0 renal; 104% with COLO 205 colon; 103% in the assay with DU-145 prostate; 151% in the assay with K-562 leukemia. The growth with MALME-3M melanoma is 97.1%; with MDA-MB-231 breast, 92%; in the assay on RXF 393 renal, 114%; with SF-268 CNS, 88%; in the assay with SF-295 CNS, 61.7%; in the assay on SF-539 CNS, 96.4%. Moreover, the growth with UACC-257 melanoma is 112%; in the assay on M14 melanoma it was 92.9%.
In the case of `CCN(CCNc1ccc(C)c2sc3cc(Cl)ccc3c(=O)c12)CC(C)(C)O`, the growth with NCI-H23 lung was 82.3%; in the assay with NCI-H226 lung, 87.6%; in the assay with NCI-H322M lung it was 74%; in the assay on HOP-62 NSCLC, 45.3%; in the assay with NCI-H460 lung it was 44.4%; in the assay on HOP-92 NSCLC, 48.3%. In addition, the growth with NCI-H522 lung was 76.7%; with A549/ATCC NSCLC, 50.9%; with 786-0 renal, 47.6%; in the assay with COLO 205 colon, 21.4%; in the assay with DU-145 prostate it was 86.8%; in the assay on K-562 leukemia, 29.7%. Also, the growth in the assay with MALME-3M melanoma is 67.5%; in the assay on MDA-MB-231 breast, 32%; in the assay with RXF 393 renal it was -18.5% (active); in the assay with SF-268 CNS, 79.8%; in the assay with SF-295 CNS, 88%; with SF-539 CNS, 65.8%. Further, the growth in the assay with UACC-257 melanoma was -8.78% (active); with M14 melanoma, -65.9% (active).
